Reference: article PMC5540273 (PLoS ONE, 2017)

Assays:
Conditions in all cases: concentration: 1 μM, replicates: in singlicate; n = 1
MLK1 = test system: T1, MLK1
T1 construct: gene MAP3K9

MLK2 = test system: MLK2
MLK3 = test system: MLK3
MRCKA = test system: MRCKA
MRCKB = test system: T2, MRCKB
T2 construct: gene CDC42BPB

MST1R = test system: MST1R
MST1 = test system: T3, MST1
T3 construct: gene STK4

MST2 = test system: T4, MST2
T4 construct: gene STK3

MST3 = test system: T5, MST3
T5 construct: gene STK24

MST4 = test system: MST4
MTOR = test system: MTOR
MUSK = test system: MUSK
MYLK2 = test system: MYLK2
MYLK4 = test system: MYLK4
MYLK = test system: MYLK
MYO3A = test system: MYO3A
MYO3B = test system: MYO3B
NDR1 = test system: T6, NDR1
T6 construct: gene STK38

NDR2 = test system: NDR2
NEK10 = test system: NEK10
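Note: KINOMEscan kinase panel screen.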

Structure (SMILES)	%Inh (MLK1)	%Inh (MLK2)	%Inh (MLK3)	%Inh (MRCKA)	%Inh (MRCKB)	%Inh (MST1R)	%Inh (MST1)	%Inh (MST2)	%Inh (MST3)	%Inh (MST4)	%Inh (MTOR)	%Inh (MUSK)	%Inh (MYLK2)	%Inh (MYLK4)	%Inh (MYLK)	%Inh (MYO3A)	%Inh (MYO3B)	%Inh (NDR1)	%Inh (NDR2)	%Inh (NEK10)
Cl.N#CCc1ccc(Nc2nccc(Nc3ccc(Oc4ccccc4)cc3)n2)cc1 [GW639905]	0%	0%	0%	6%	0%	2%	20%	0%	0%	0%	24%	14%	1%	9%	0%	0%	3%	0%	0%	8%
COc1cccc2c(-c3ccncc3)c(-c3ccc(F)cc3)nn12 [GW468513]	0%	1%	4%	60%	67%	15%	31%	0%	0%	0%	20%	21%	0%	0%	12%	4%	0%	8%	0%	0%
CCNc1nccc(-c2c(-c3ccc(F)cc3)ncn2C2CCN(C)CC2)n1	0%	7%	0%	0%	0%	0%	0%	38%	21%	0%	0%	97.7%	0%	0%	0%	5%	0%	3%	5%	0%
N#Cc1cnc2cc(-c3cnc(CNCCN4CCOCC4)s3)ccc2c1Nc1ccc(Oc2ccccc2)cc1 [GW664114]	78%	17%	83%	9%	0%	86%	20%	12%	34%	18%	12%	3%	0%	13%	6%	55%	48%	14%	0%	4%
Cc1ccc(-c2ccc3occ(-c4ccc(S(C)=O)cc4)c3c2)nn1 (centres unmarked)	0%	10%	0%	0%	0%	0%	0%	0%	0%	0%	17%	3%	11%	0%	0%	0%	1%	2%	15%	25%
CN(c1ccc(NC(=O)Nc2cccc(Cl)c2)cc1)c1ccnc(N)n1.Cl [GW830707]	0%	7%	0%	0%	17%	22%	0%	11%	0%	16%	13%	72%	0%	6%	0%	3%	36%	10%	25%	1%
COc1cc(Nc2nccc(N3CCC(NC(=O)Nc4ccc5c(c4)OCO5)C3)n2)cc(OC)c1OC (centres unmarked) [GSK1379766]	36%	0%	46%	11%	0%	39%	0%	32%	0%	0%	26%	19%	10%	1%	21%	18%	0%	0%	9%	34%
CCn1c(-c2nonc2N)nc2c(-c3ccccc3)ncc(OCCCN)c21.O=C(O)C(F)(F)F.O=C(O)C(F)(F)F [GSK260205]	0%	0%	0%	99.9%	99.3%	45%	52%	0%	38%	71%	20%	0%	0%	0%	33%	27%	0%	23%	0%	9%
COc1cccc(NC(=O)NCCNc2ccnc(Nc3ccc(F)cc3)n2)c1 [GSK1379879]	0%	0%	0%	34%	3%	37%	0%	15%	0%	0%	32%	5%	0%	0%	16%	22%	0%	18%	0%	0%
Nc1ncc(-c2cn[nH]c2)c2scc(-c3ccc4c(c3)CCN4C(=O)Cc3ccccc3)c12 [GSK2593067]	16%	0%	32%	0%	0%	27%	99.4%	14%	0%	20%	4%	64%	69%	17%	4%	6%	0%	0%	0%	22%
CC(C)(C)c1ccc(C(=O)Nc2cn3cc(-n4ccnc4)ccc3n2)cc1	18%	0%	0%	28%	0%	28%	7%	3%	0%	0%	10%	1%	18%	2%	0%	0%	0%	8%	7%	0%
CN(c1ccc2c(c1)nc(NCc1ccccc1)n2C)c1ccnc(Nc2ccc(CS(C)(=O)=O)cc2)n1.Cl [GW811603]	12%	17%	2%	11%	0%	23%	24%	2%	0%	0%	10%	36%	26%	0%	8%	5%	19%	8%	0%	17%
Cc1cccc(Nc2nc(N[C@H]3CCCC[C@H]3N)ncc2C(N)=O)c1.Cl [GSK986310]	85%	40%	76%	13%	0%	44%	34%	0%	52%	34%	0%	27%	7%	93.8%	29%	8%	0%	27%	0%	71%
CSc1ccc(NC2=C(c3ccc(Cl)cc3)C(=O)NC2=O)cc1 [SB-317658]	0%	4%	0%	0%	0%	33%	29%	45%	0%	6%	0%	34%	10%	24%	0%	18%	20%	9%	9%	14%
CN(C)CCOc1ccc(-c2cc(-c3ccc(Cl)c(O)c3)c(-c3ccncc3)[nH]2)cc1.Cl.Cl [SB-684387]	0%	0%	0%	8%	5%	34%	0%	17%	0%	0%	19%	0%	28%	9%	18%	39%	13%	35%	42%	0%
CCNC(=O)/C=C/c1n[nH]c2cc(Sc3ccccc3C(=O)NC)ccc12	7%	7%	0%	0%	48%	8%	0%	0%	30%	0%	14%	32%	3%	20%	11%	8%	0%	25%	18%	24%
COC(=O)Nc1nc2ccc(Oc3ccc(NC(=O)Nc4cc(C(F)(F)F)ccc4F)cc3)cc2[nH]1.Cl [GW654607]	2%	21%	1%	15%	0%	61%	6%	0%	6%	8%	34%	99.6%	33%	0%	10%	0%	0%	29%	0%	21%
COc1ccc(NC(=O)c2ccoc2)cc1-c1ccc(C(=O)NCC2CC2)cc1 [GW810437]	0%	25%	0%	0%	19%	0%	22%	8%	1%	0%	36%	0%	0%	0%	0%	7%	21%	32%	16%	16%
O=C1NC(=O)C(c2ccccc2Cl)=C1Nc1cccc(Cl)c1 [SB-342409]	0%	28%	0%	11%	14%	0%	3%	8%	0%	0%	4%	8%	11%	3%	9%	0%	3%	1%	0%	51%
